# Reference: PubChem BioAssay (NCI)
# Compounds without any hit were thinned out: in the full panel of roughly 83,000, 20% have a hit.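 In brief: 96-well plates, 48 h treatment, single concentration, percent growth endpoint.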 Values without a mark were called inactive. Calls of active or inactive are those of the source. How the source made its calls: active means growth percent below 10; inactive means the rest.
# Assays:
# Experiment in all cases: NCI-60 one-dose screen, 48 h (100 = growth as untreated, 0 = no growth, -100 = all killed)
# Settings in all cases: 10 µM
# [1] = test system: SK-MEL-2 melanoma
# [2] = test system: EKVX NSCLC
# [3] = test system: TK-10 renal
# [4] = test system: ACHN renal
# [5] = test system: CAKI-1 renal
# [6] = test system: A498 renal
# [7] = test system: CCRF-CEM leukemia
# [8] = test system: MOLT-4 leukemia
# [9] = test system: SR leukemia
# [10] = test system: RPMI-8226 leukemia
# [11] = test system: OVCAR-8 ovarian
# [12] = test system: OVCAR-5 ovarian
# [13] = test system: OVCAR-4 ovarian
# [14] = test system: SK-OV-3 ovarian
# [15] = test system: IGROV1 ovarian
# [16] = test system: OVCAR-3 ovarian
# [17] = test system: HS 578T breast
# [18] = test system: NCI/ADR-RES ovarian
# [19] = test system: SN12C renal
# [20] = test system: UO-31 renal
SMILES,growth [1],growth [2],growth [3],growth [4] [%],growth [5],growth [6],growth [7],growth [8],growth [9],growth [10],growth [11],growth [12] [%],growth [13],growth [14],growth [15],growth [16],growth [17],growth [18],growth [19] [%],growth [20]
COc1cc(C2=Nc3c/c(=C\c4c(O)[nH]c5ccc(Cl)cc45)ccc3=N2)cc(OC)c1OC,31.1%,77.7%,35%,73.2,50.4%,93.4%,8.61% (active),10.3%,-18% (active),16.3%,-71.4% (active),79.6,-83.1% (active),85.7%,49%,17.3%,-43.3% (active),52.2%,,
O=[N+]([O-])c1ccc(-c2nc(Cl)c3c(n2)CCCC3)o1,102%,,118%,97.4,-15.6% (active),84.3%,86.8%,92.8%,44.7%,85.3%,85%,103,89.6%,108%,89.3%,108%,86.8%,,42.5,97.8%
O=C(NC1CCCC1)c1ccc(N2CCC(NCc3cccc(C(F)(F)F)c3)CC2)cc1,108%,,101%,97.9,101%,92.1%,75.7%,70.2%,0.0064% (active),71.3%,95.2%,94.2,89.5%,98.4%,94.1%,90.4%,96.1%,88.3%,94.2,62.3%
CCC1(C)OC(=O)NC1=O (stereo not drawn),106%,101%,99.3%,102,97.8%,125%,83.1%,112%,115%,96.6%,105%,97.1,112%,84%,,112%,109%,95.9%,,
CCCOCC(O)CNCCN (stereo not drawn),116%,,102%,95.4,92.5%,89%,97.6%,115%,99.2%,101%,102%,100,102%,97.4%,116%,121%,112%,123%,92.8,87.8%
CC(C)C(C)C(N)C(=O)O (stereo not drawn),101%,,95.4%,99,99%,109%,95.1%,93%,93.7%,99.6%,105%,114,115%,96%,101%,111%,117%,107%,106,85.6%
c1ccc(OCCC[P+](c2ccccc2)(c2ccccc2)c2ccccc2)cc1,-11.5% (active),,18.1%,66,76.6%,12.1%,1.67% (active),0.0403% (active),-21.2% (active),-27.6% (active),7.15% (active),29,8.32% (active),19.6%,10.5%,7.59% (active),43.3%,93.3%,10.4,63.8%
Nc1c(C(=O)NC2CCCCC2)sc2nc3c(cc12)C(=O)CCC3,97.2%,,140%,107,90.3%,88.6%,98.8%,90.2%,78.7%,100%,101%,114,105%,120%,116%,112%,102%,102%,93.3,94.6%
Cc1[nH]nc2c(=S)[nH]c(=O)[nH]c12,109%,,108%,104,101%,100%,97.8%,105%,113%,101%,99.1%,99.4,99.6%,109%,111%,110%,105%,100%,105,93.4%
Cc1c(C(=O)N[C@H](CO)Cc2ccccc2)[nH]c2ccc(Cl)cc2c1=O,95.7%,94.4%,94.5%,,94.8%,98%,94.8%,92.2%,81.4%,92.3%,96.6%,112,108%,99.8%,106%,111%,102%,108%,,
C#CCNCCN1C(=O)c2ccc3c4c(ccc(c24)C1=O)C(=O)N(CCNCC#C)C3=O,58.6%,55.7%,51.7%,22.9,49.8%,94.1%,40.2%,20%,13.9%,45.3%,32%,68.2,-34.7% (active),70.3%,36.9%,5.29% (active),64%,45.1%,,
CC(=O)c1c(O)cc2c3c1OC(C)(C)C1CCC(C)(CC31)O2 (stereo not drawn),99.2%,,110%,95.1,89.5%,76%,106%,78.9%,86.7%,54.4%,86.3%,97.7,89.6%,97.6%,96.2%,93.8%,115%,89.6%,99.6,77.8%
CC(=O)/C(=C\c1ccc(Cl)cc1)c1ccccc1,39.3%,32.9%,57.1%,,15.6%,15.7%,11.1%,11.9%,6.01% (active),19%,15.2%,51.5,57.7%,39.1%,28.5%,-8.06% (active),23.8%,30.7%,,52.2%
O=S(=O)(O)C1(O)CCCCC1,90.1%,,169%,72.9,76%,112%,92.8%,87.9%,83.1%,81.5%,79.3%,90.5,79.1%,94.9%,65.9%,103%,104%,95.4%,99.3,58.9%
COc1ccc(-c2[nH]ncc2-c2cc(OC)c(OC)c(OC)c2)cc1,-2.39% (active),,44.7%,14.8,6.08% (active),-19.9% (active),2.66% (active),-6.22% (active),0.125% (active),0.214% (active),9.19% (active),20.7,26.8%,-0.205% (active),28.8%,-17.5% (active),16.1%,14.5%,20.8,11.6%
CC(C)(C)CC(C)(C)c1ccc(O)c(Cc2ccc(Cl)cc2Cl)c1,-76.9% (active),-77.1% (active),-92.7% (active),,-83.3% (active),-94% (active),-37.4% (active),-62.7% (active),-57.5% (active),-10.7% (active),-43.4% (active),,-86.5% (active),-86.6% (active),-82.8% (active),-93.7% (active),-23% (active),-81.1% (active),,-98.7% (active)
CC(=O)O[C@H]1CC[C@@]2(C)[C@@H](CC[C@@H]3[C@@H]2CC[C@]2(C)C=C(C=O)C[C@@H]32)C1,73.7%,,120%,95,91%,94.9%,-20.8% (active),-29.1% (active),2.16% (active),8.64% (active),24.9%,71.8,70.4%,113%,60.2%,57.8%,105%,70.5%,58.9,93%
